# Most compounds without a hit are left out; they make up all but 2.4% or so of the library.
# FEN1 inh-1: qHTS Assay for the Inhibitors of Human Flap endonuclease 1 (FEN1); Recombinant FEN1 flap cleavage, fluorescence, 15 min; P39748; AID 588795, 2011; 390,000 compounds, 0.35% hits; Potency, µM (titrated, usually from 114 µM), for inactives: at the top dose activity change, negative = inhibition, most hits filed as inhibitors; note: % is set by controls: 0 for no effect and ±100 for the full control effect; nearly all actives have a fitted effect of over 65% in size
#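 Concentration–response screening of FEN1 (10 nM): 15 min compound preincubation at room temperature, reaction started with 50 nM substrate and read at 0 and 15 min. Corrected, normalized data were fitted by a four-parameter Hill equation.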
# WRN helicase inh-1: qHTS for Inhibitors of WRN Helicase | WRN helicase unwinding, fluorescent forked duplex, kinetic | Potency, µM (top dose mostly 114 µM), for the others: at the highest dose activity change, negative = inhibition, actives largely listed as inhibitors | 360,000 compounds, 0.46% hits; note: % is set by controls: 0 for no effect and ±100 for the full control effect; nearly all actives have a fitted effect of over 55% in size
#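 Enzyme (20 nM final) and test compound sit together 15 min at room temperature before substrate addition. Substrate is a single-forked duplex oligonucleotide (100 nM) labelled with fluorophore and quencher, with 2 mM ATP; helicase unwinding raises red fluorescence, read kinetically.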
# Pol eta inh-1: qHTS for Inhibitors of Polymerase Eta | Potency, µM (series often up to 114 µM), inactives show at the top dose activity change, negative = inhibition, most hits filed as inhibitors | 390,000 compounds, 1.2% hits | DNA polymerase eta (Homo sapiens), Q9Y253 | recombinant Pol eta, fluorescent DNA replication assay | AID 588591, 2011; note: % is set by controls: 0 for no effect and ±100 for the full control effect
#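 Pol eta at 10 nM preincubated with compounds 15 min at room temperature; reaction started with fluorescent substrate (50 nM final) and read kinetically at 0 and 10 min.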
# Pol iota inh: qHTS for Inhibitors of Polymerase Iota; DNA polymerase iota (Homo sapiens), Q9UNA4; Pol iota fluorescent replication assay, 10 min; Potency, µM (doses to about 115 µM), for the others: top-dose activity, negative = inhibition, actives largely listed as inhibitors; 390,000 compounds, 1% hits; AID 588590, 2011
#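 Fluorescent replication assay read twice, at 0 min and 10 min after adding 50 nM (final) substrate. Enzyme (10 nM) and compounds were first incubated 15 min at room temperature; enzyme-free buffer wells were negative controls.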
# POLB inh: qHTS Assay for Inhibitors of DNA Polymerase Beta; P06746; Pol beta primer extension/strand displacement, fluorescence kinetic; Potency, µM (series often up to 114 µM), without a hit: at the highest dose activity change, negative = inhibition, most hits filed as inhibitors; 340,000 compounds, 1.3% hits; note: % is set by controls: 0 for no effect and ±100 for the full control effect
#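 Reaction started by 50 nM substrate onto compound-treated Pol beta (10 nM, 15 min preincubation, room temperature); plates read at 0 min and 10 min. Normalized concentration-effect data fitted by four-parameter Hill equation.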
# Pol kappa inh-1: qHTS for Inhibitors of Polymerase Kappa. 400,000 compounds, 0.53% hits. DNA polymerase kappa (Homo sapiens), Q9UBT6. Potency, µM (series often up to 107 µM), without a hit: at the highest dose activity, negative = inhibition, actives largely listed as inhibitors. purified Pol kappa, fluorescent DNA synthesis assay, 10 min; note: % is set by controls: 0 for no effect and ±100 for the full control effect
#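 50 nM final substrate added after 15 min RT preincubation of 10 nM Pol kappa with compound; fluorescence read at 0 and 10 min.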
# PGK validate: qHTS for inhibitors of Phosphogylcerate Kinase: Hit Validation Screen; shares compounds with Pol kappa inh-1; TbPGK coupled GAPDH assay, Kinase-Glo luminescence; Potency, µM (titrated, usually from 57.5 µM), inactives show top-dose activity change, negative = inhibition, actives largely listed as inhibitors; 500 compounds, 79% hits; AID 686980, 2013; note: % is set by controls: 0 for no effect and ±100 for the full control effect; nearly all actives have a fitted effect of over 65% in size
# POLI cherry-pick: qHTS for Inhibitors of Polymerase Iota: Confirmatory Assay for Cherry-picked Compounds; shares compounds with Pol kappa inh-1; Pol iota primer extension, TAMRA/BHQ fluorescence; Potency, µM, hits mostly inhibitors; 1,500 compounds, 77% hits; AID 720496, 2013
# Pol kappa inh-2: qHTS for Inhibitors of Polymerase Kappa: Confirmatory Assay for Cherry-picked Compounds; AID 720501, 2013; 920 compounds, 76% hits; Potency, µM, most hits filed as inhibitors; purified Pol-kappa, fluorescent strand-displacement substrate; shares compounds with Pol eta inh-1
# Pol eta inh-2: qHTS for Inhibitors of Polymerase Eta: Confirmatory Assay for Cherry-picked Compounds. shares compounds with Pol eta inh-1. Pol eta primer extension, TAMRA/BHQ fluorescence, 10 min. Potency, µM, hits mostly inhibitors. 2,600 compounds, 64% hits. AID 720502, 2013
# FEN1 inh-2: qHTS Assay for the Inhibitors of FEN1: Confirmatory Assay for Cherry-picked Compounds; shares compounds with FEN1 inh-1; FEN1 flap cleavage, TAMRA/BHQ2 fluorogenic DNA substrate; Potency, µM, hits mostly inhibitors; 880 compounds, 79% hits; note: nearly all actives have a fitted effect of over 60% in size
# WRN helicase inh-2: qHTS for Inhibitors of WRN Helicase: Confirmatory Assay for Cherry-picked Compounds; shares compounds with WRN helicase inh-1; WRN helicase DNA unwinding, fluorescence kinetic; Potency, µM (highest dose often 57.1 µM), without a hit: at the highest dose activity, negative = inhibition, actives largely listed as inhibitors; 610 compounds, 63% hits; AID 720497, 2013; note: nearly all actives have a fitted effect of over 65% in size
# TO DNA binding: qHTS for Inhibitors of WRN Helicase: Thiazole Orange DNA Binding Counterscreen; shares compounds with WRN helicase inh-1; thiazole orange DNA binding displacement, fluorescence; Potency, µM (highest dose often 57.1 µM), without a hit: at the highest dose activity change, negative = inhibition, hits mostly inhibitors; 610 compounds, 10% hits; AID 720499, 2013;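 note: drop in dye fluorescence marks compound binding to DNA; % is set by controls: 0 for no effect and ±100 for the full control effect; nearly all actives have a fitted effect of over 60% in size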
# BLM counter: qHTS for Inhibitors of WRN Helicase: BLM Helicase Counterscreen for WRN Inhibitors. shares compounds with WRN helicase inh-1. Recombinant BLM helicase DNA unwinding, red fluorescence. Potency, µM (series often up to 57.1 µM), inactives show at the highest dose activity change, negative = inhibition, actives largely listed as inhibitors. 610 compounds, 60% hits; note: nearly all actives have a fitted effect of over 60% in size
# Target sequence (P54132 whole entry, looked up): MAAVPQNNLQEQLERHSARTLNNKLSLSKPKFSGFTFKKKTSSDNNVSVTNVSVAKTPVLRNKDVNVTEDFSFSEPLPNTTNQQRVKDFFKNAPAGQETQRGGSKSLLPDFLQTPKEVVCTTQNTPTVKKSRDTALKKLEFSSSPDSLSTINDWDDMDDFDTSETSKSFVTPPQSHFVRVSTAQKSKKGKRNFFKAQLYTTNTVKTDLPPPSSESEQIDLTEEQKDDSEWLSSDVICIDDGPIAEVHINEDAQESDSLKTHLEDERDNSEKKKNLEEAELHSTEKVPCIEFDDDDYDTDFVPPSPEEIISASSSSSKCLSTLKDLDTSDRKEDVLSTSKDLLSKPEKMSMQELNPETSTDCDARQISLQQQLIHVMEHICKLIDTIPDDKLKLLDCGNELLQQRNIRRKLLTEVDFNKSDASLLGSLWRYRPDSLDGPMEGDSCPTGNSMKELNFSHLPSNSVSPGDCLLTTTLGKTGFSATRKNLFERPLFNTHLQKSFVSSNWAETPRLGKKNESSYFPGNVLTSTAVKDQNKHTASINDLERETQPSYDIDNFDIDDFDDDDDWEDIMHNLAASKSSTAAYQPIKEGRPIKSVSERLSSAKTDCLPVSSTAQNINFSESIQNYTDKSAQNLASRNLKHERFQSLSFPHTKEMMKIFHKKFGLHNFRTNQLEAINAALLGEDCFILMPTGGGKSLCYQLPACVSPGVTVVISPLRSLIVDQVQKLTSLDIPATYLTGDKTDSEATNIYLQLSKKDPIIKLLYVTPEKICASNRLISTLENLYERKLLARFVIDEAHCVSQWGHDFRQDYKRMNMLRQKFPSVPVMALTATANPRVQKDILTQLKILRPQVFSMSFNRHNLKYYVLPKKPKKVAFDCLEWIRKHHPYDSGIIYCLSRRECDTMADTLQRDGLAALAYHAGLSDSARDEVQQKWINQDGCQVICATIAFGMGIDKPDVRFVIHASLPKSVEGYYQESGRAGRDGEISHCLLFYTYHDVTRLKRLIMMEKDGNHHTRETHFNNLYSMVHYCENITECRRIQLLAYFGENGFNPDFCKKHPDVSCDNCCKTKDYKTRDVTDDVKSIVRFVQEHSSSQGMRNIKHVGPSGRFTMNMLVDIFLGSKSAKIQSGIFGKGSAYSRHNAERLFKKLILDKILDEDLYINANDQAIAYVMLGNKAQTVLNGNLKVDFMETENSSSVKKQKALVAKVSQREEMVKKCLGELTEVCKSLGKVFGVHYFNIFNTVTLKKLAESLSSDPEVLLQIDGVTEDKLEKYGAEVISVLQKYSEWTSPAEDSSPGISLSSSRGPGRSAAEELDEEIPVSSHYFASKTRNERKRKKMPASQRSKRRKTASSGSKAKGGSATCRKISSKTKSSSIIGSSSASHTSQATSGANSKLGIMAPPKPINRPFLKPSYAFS
# * = called active by the depositor; u = inconclusive; x = not tested or not shown; [ ] = remark or other dose. Calls come from the whole dose curve; as a rule, active = well fitted curve in the direction sought with a large enough effect; inconclusive = small, poorly fitted or top-dose-only effect, or another doubt; inactive = no such curve, though single readings can be large; an effect the other way counts as inactive or inconclusive. Potency is the fitted concentration of half-maximal effect.
SMILES,FEN1 inh-1,WRN helicase inh-1,Pol eta inh-1,Pol iota inh,POLB inh,Pol kappa inh-1,POLI cherry-pick,Pol eta inh-2,FEN1 inh-2,WRN helicase inh-2,TO DNA binding,BLM counter,others
CS(=O)(=O)c1cccc(C(=O)Nc2ccc(-c3nc4ccccc4[nH]3)cc2)c1,8%,-3%,-11%,u,9%,-12%,x,x,x,x,x,x,
COc1cc(/C=C2\CCc3c2nc2ccccc2c3C(=O)O)cc(OC)c1OC,50µM*,32µM*,3.2µM*,10µM*,3.2µM*,45µM*,21*,15*,x,19µM*,u,19µM*,
COc1cc(-c2nc3nc(C)cc(C)n3c2Nc2ccc(Cl)cc2)ccc1O,-7%,x,-3%,-2%,-6%,-5%,x,x,x,x,x,x,
O=C(COc1ccccc1C(=O)N/N=C\c1ccc(O)c(O)c1)N/N=C/c1ccc(O)c(O)c1,1.6µM*,0.27µM*,-98%,-103%,0.28µM*,0.71µM*,0.42*,0.34*,17*,0.27µM*,19µM*,0.12µM*,PGK validate=0.29µM*
N#CNC(=O)c1ccc(-n2cccc2/C=C2\NC(=O)N(CC(=O)Nc3cccc(F)c3)C2=O)cc1,x,x,x,x,x,x,30*,43*,34*,11µM*,9.6µM*,4.8µM*,Pol kappa inh-2=13*
Cn1cnc([N+](=O)[O-])c1S(=O)(=O)Oc1cccc2ccccc12,4%,-88%,-5%,u,x,-15%,x,x,x,u,-7%,u,
O=C1N/C(=N/O)S/C1=C/c1cccc([N+](=O)[O-])c1,-11%,-18%,-9%,55%,-28%,-7%,x,x,x,x,x,x,
CC(C(=O)O)N1C(=O)/C(=C/C=C/c2ccco2)SC1=S (configuration not stated),7.9µM*,2.4µM*,0.79µM*,0.79µM*,1.3µM*,1.3µM*,1.9*,1.3*,15*,0.54µM*,-11%,0.96µM*,PGK validate=2.9µM*
C/C(C/C(C)=C1/SC(=S)NC1=O)=C1\SC(=S)NC1=O,13µM*,28µM*,3.5µM*,3.5µM*,16µM*,20µM*,30*,6*,19*,3.8µM*,-4%,u,
O=C1C(C=NCc2ccncc2)=C(O)c2ccccc21,-2%,-1%,12%,5%,-17%,-4%,x,x,x,x,x,x,
O=C1/C(=C/C=C/c2ccco2)SC(=S)N1NS(=O)(=O)c1ccccc1,4µM*,8.9µM*,1.1µM*,1.8µM*,u,4.5µM*,2.7*,1.7*,17*,4.8µM*,-18%,7.6µM*,PGK validate=4.1µM*
COc1ccc2nc3cc(Cl)ccc3c(Nc3ccc(O)c(CN4CCN(C)CC4)c3)c2c1,22µM*,18µM*,u,u,x,79µM*,u,x,x,6.1µM*,11µM*,22µM*,
O=C(c1ccc(=O)oc1)N1CCCc2ccccc21,56µM*,u,3.5µM*,13µM*,-101%,20µM*,42*,30*,x,22µM*,-9%,24µM*,
Nc1nc2c(s1)CCc1c-2cnn1-c1ccccc1,18µM*,-25%,79µM*,14µM*,u,-4%,24*,67*,x,30µM*,-16%,30µM*,
CCOC(=O)N1CCC(NC(=O)c2cnn(-c3ccc(F)cc3F)c2C2CCN(C(=O)OC(C)(C)C)CC2)CC1,-6%,x,-4%,15%,36%,-3%,x,x,x,x,x,x,
CC(=O)Nc1cc(-c2cccnc2)cn2c(-c3ccc(F)cc3)cnc12,x,-15%,x,x,x,x,x,x,x,x,x,x,
O=C(O)c1cc(-c2ccc(/C=C3\NC(=O)N(c4ccc(Cl)cc4)C3=O)o2)ccc1Cl,u,35µM*,3.5µM*,10µM*,6.3µM*,10µM*,21*,5.4*,x,6.8µM*,u,24µM*,PGK validate=21µM*;Pol kappa inh-2=17*
Cc1cccc(N2NC(=O)/C(=C/c3ccc(-c4ccc(Cl)c(C(=O)O)c4)o3)C2=O)c1,u,40µM*,6.3µM*,3.5µM*,25µM*,35µM*,34*,17*,x,9.6µM*,u,9.6µM*,
